Screens (PubChem)
A selection: hits, their analogues and other compounds. The true share with any hit is near 2.3%.
CHRM1 PAM = positive allosteric modulators of human M1 muscarinic receptor | P11229 | CHO-K1 hM1, Fluo-8 calcium fluorescence, ACh EC20; 0% = ACh EC20, 100% = maximal ACh | 0.088% of 360,000 active | activation, % at 3 µM; in the data active means activation above about 19%, passing the limit was not always enough
Target sequence (P11229 whole entry, looked up): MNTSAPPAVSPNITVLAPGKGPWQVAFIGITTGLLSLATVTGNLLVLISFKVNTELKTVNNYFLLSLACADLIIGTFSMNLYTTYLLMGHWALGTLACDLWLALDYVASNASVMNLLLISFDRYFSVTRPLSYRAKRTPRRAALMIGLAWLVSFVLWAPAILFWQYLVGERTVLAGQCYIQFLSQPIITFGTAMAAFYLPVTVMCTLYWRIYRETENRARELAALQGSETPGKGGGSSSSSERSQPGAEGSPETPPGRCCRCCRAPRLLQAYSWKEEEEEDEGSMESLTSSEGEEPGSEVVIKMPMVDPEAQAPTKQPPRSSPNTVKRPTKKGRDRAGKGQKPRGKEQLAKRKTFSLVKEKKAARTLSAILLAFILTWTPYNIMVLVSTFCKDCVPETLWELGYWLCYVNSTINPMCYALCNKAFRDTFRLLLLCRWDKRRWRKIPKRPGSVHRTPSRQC
M1 ag parental = nonselective activator or artifact in parental CHO-K1 cells; Fluo-8 calcium fluorescence; scaled to maximal ATP response, vehicle zero; activation, % at 3 µM; 0.48% of 360,000 active; in the data active means activation above about 15%;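 further: untransfected CHO-K1 host cells lacking M1 receptor as counterscreen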
CHO-K1 Ca PAM = nonselective activator or artifact in parental CHO-K1 calcium assay; ATP EC20, Fluo-8 calcium fluorescence; 0% at ATP EC20, 100% at ATP max; activation, % at 3 µM; 0.02% of 360,000 active;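 active means activation above the run cutoff, the mean activation of all test compounds plus 3 SD, cut at about 40% in these data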;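 further: peak over basal fluorescence ratio in a 140 s read after ATP addition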
M1 antag = antagonists of human M1 muscarinic receptor; CHO-K1 hM1, Fluo-8 calcium fluorescence, ACh EC80 antagonist; P11229; inhibition, % at 3 µM; AID 588852; 1.3% of 360,000 active;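 active means percent inhibition above its own plate's cutoff, namely the mean of that plate's compound wells plus 3 SD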;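 further: peak over basal fluorescence ratio during 140 s after agonist addition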
CHO-K1 Ca antag = counter-screen for M1 antagonists: effect in parental CHO-K1 cells | inhibition, % at 3 µM | ATP-induced calcium, Fluo-8 fluorescence | AID 602250 | 0.6% of 360,000 active;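 active means inhibition above a per-plate cutoff, the plate's mean sample inhibition plus 3 SD, cut at about 24% in these data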
M1 ag = activates human CHRM1 receptor. P11229. activation, % at 3 µM. CHO-K1 hM1, Fluo-8 calcium fluorescence, agonist mode; 0% DMSO, 100% acetylcholine EC100. AID 588814. 0.33% of 360,000 active;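 active means activation above the run's mean compound activation plus 3 SD, cut at about 16% in these data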;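 further: peak over basal fluorescence ratio within a 140 s kinetic read after compound addition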
Of the large screens only hits and unclear results are named; the others gave an inactive call.

CNC(=O)C(=O)NCCc1ccc(Cl)cc1	CHRM1 PAM 21
Cc1ccc(OCC(=O)Nc2cccc(S(=O)(=O)N3CCCC3)c2)cc1C	none
COC(=O)c1ccc(NC(=O)Nc2ccc(F)cc2)cc1	none
C#CCN(C[C@H]1[C@H](OC(=O)NCCCCCC)[C@H](OC(=O)NCCCCCC)C[C@@H](C(=O)OC)[C@H]1C(=O)OC)S(=O)(=O)c1ccc(C)cc1	none
O=C(N/N=C/c1ccccc1)c1ccc(CN2C(=O)c3cccc4cccc2c34)cc1	M1 ag 43
CCOc1ccc2oc(C(=O)NCC(C)(C)CN(C)C)c(C)c2c1	none
O=C1/C(=C/c2ccccc2)CCC1C1CCCC1 (stereo not drawn)	none
COc1ccccc1CN1CCC(CNS(=O)(=O)c2cc(-c3cc(C)no3)ccc2OC)CC1	M1 antag 93
Cn1c2ccccc2c(=O)c2c(=O)n(C3CCCCC3)c(-c3ccco3)nc21	M1 ag parental 24, M1 ag 19
CN(Cc1ccccc1)C(=O)[C@@H]1CCCN1C(=O)[C@@H]1CCCN1C(=O)OC(C)(C)C	none (no result: CHRM1 PAM, M1 antag, M1 ag)
CCOC(=O)C1CCCN(C(=O)c2ccc(CS(=O)(=O)c3ccc(C)cc3)o2)C1 (stereo not drawn)	M1 ag 56
CCOC(=O)[C@]12CCCC=C1N(Cc1cccc3ccccc13)C(=O)[C@H](CC(=O)N1CCCCC1)C2	none (no result: CHRM1 PAM, M1 antag, M1 ag)
Cn1nc(C(C)(C)C)cc1C(=O)N1CCCCC1c1cc(C(=O)Nc2ccccc2Cl)no1 (stereo not drawn)	CHO-K1 Ca antag 24.1
CC1CCC(C(C)C)C(OCC(O)C[N+]2(C)CCCCC2)C1 (stereo not drawn)	M1 antag 76
O=C1/C(=C/c2cccc(F)c2)Oc2cc(O)ccc21	M1 ag parental 15
O=C1N(Cc2cccnc2)C[C@@H]2C[C@@H](c3ccc4nsnc4c3)N3CCC[C@@]123	none
S=c1nc2c(n[nH]1)c1ccccc1n2CCc1ccccc1	M1 ag 20
O=C(Nc1ccc(Cl)cc1)Nc1ccc(N2CCOCC2)cc1	none
O=C(Nc1ccc(N2CCCC2)cc1)c1cc(Cl)ccc1Cl	M1 antag 36
CC1(C)Oc2ccc3ccc(=O)oc3c2/C(=C/Nc2ccc(O)cc2)C1=O	none
Cc1ccc(-c2csc(N3CCC(NS(=O)(=O)c4ccc5c(c4)OCCO5)CC3)n2)cc1	M1 antag 18.5
CNS(=O)(=O)c1ccc(CNC[C@H]2O[C@@H](n3ccc(N)nc3=O)[C@H](O)[C@@H]2O)cc1	none
COc1ccc2c(c1C)CCC(C)(C#N)C2=O (stereo not drawn)	none
O=C(CC[C@H]1O[C@@H](n2ccc(=O)[nH]c2=O)[C@H](O)[C@@H]1O)N[C@@H](Cc1ccccc1)C(=O)NCC1CCCO1 (stereo partly drawn)	none
CC(Oc1ccccc1C(N)=O)C(=O)Nc1ccc(S(=O)(=O)N2CCCC2)cc1 (stereo not drawn)	M1 antag 59
O=S1(=O)C[C@H](N2CCCC2)[C@@H](COCc2ccccc2)N1	CHO-K1 Ca antag 24.8
O=S(=O)(c1ccc(Oc2ccc(S(=O)(=O)N(CCO)CCO)cc2)cc1)N(CCO)CCO	none
CC(=O)N1c2ccc(S(=O)(=O)N3CCC(C(=O)Nc4cccc(C(F)(F)F)c4)CC3)cc2CC1C (stereo not drawn)	CHO-K1 Ca antag 32
Cn1c(CCN2CCCCC2)nc2cc(NC(=O)NC3CCCCC3)ccc21	none
CC(=O)NC(C)(c1ccccc1)c1nc(-c2ccc(F)c(Cl)c2)cs1 (stereo not drawn)	none
O=C(COC(=O)C12CC3CC(CC(C3)C1)C2)Nc1ccc([N+](=O)[O-])cc1Cl	none
Cc1ccccc1CN1CCN(CC(=O)NCCCN2CCN(c3ccc(F)cc3)CC2)C1=O	CHO-K1 Ca antag 29
COc1ccc(C(=O)O)cc1S(=O)(=O)NCCCN1CCCC1=O	CHO-K1 Ca antag 25
O=C1Nc2cc3c(cc2C1=O)sc1ccccc13	none
Cc1oc(-c2ccccc2F)nc1CS(=O)(=O)CC(=O)NCc1ccccc1Cl	none
O=S(=O)(N/N=C/c1ccc(N2CCOCC2)cc1)c1ccc(Br)cc1	none
CO/N=C/CC(=O)Nc1ccc(F)cc1F	none
CC(CCC(C)C(C)(C)C)[C@@H]1CC[C@H]2C3C[C@H](OS(O)(=S)=S)[C@H]4C[C@H](OS(O)(=S)=S)[C@@H](OS(O)(=S)=S)C[C@]4(C)[C@H]3CC[C@]12C (stereo partly drawn) (tested in a mixture with another compound)	M1 ag parental 24, CHO-K1 Ca PAM 46, M1 ag 37
CCOc1ccccc1CN1CCCC(CNS(=O)(=O)c2ccc(OC)cc2)C1 (stereo not drawn)	M1 antag 37.6
Cc1cc(C)n2nc(S(=O)(=O)N(CC(C)C)CC(C)C)nc2n1	CHO-K1 Ca antag 25
COCCn1c(CN2CCN(C(=O)c3ccco3)CC2)nc2c1c(=O)n(C)c(=O)n2C	none
O=C(O)COCC(=O)Nc1ccc(-n2cnnn2)cc1	none
CSc1ncc(CO)n1Cc1ccccc1	none
Cc1ccc(CSCC(=O)N(C)CC(=O)Nc2ccc(Cl)c(Cl)c2)cc1	none
Cc1ccc(OCCn2cncn2)c([N+](=O)[O-])c1	M1 ag parental 19
CC1CCN(C(=O)C2CCC(CNS(=O)(=O)c3ccc4c(c3)C(C)(C)C(=O)N4C)CC2)CC1 (stereo not drawn)	none
CCCCNC(=O)C1(C)CCN1C(=O)c1cc(OC)ccc1Br (stereo not drawn)	none
Cc1ccc(OCC(=O)Nc2ccc3c(c2)nc(CCN2CCN(c4ccccn4)CC2)n3C)cc1	M1 antag 62
C=C(C)CSc1nc2sc3c(c2c(=O)n1C1CCCCC1)CCN(C)C3	M1 antag 31
C[C@@H]1CN([C@H](C)CO)C(=O)CCCn2nncc2CO[C@H]1CN(C)Cc1cccc2c1OCCCO2	none
Cc1sc2ncnc(NC3CCN(Cc4ccccc4)CC3)c2c1C	M1 antag 43
O=C(Cc1coc2ccc3ccccc3c12)Nc1nccs1	CHO-K1 Ca antag 26
c1ccc2[nH]c3cc4ncnc4cc3nc2c1	none
Cc1ccc(NC(=O)CSc2nc(=O)n(CCCN3CCOCC3)c3c2CCCC3)c(C)c1	none
O=C(Nc1ccc(N2CCOCC2)cc1)Nc1ccc(Cl)c(Cl)c1	M1 antag 55, CHO-K1 Ca antag 33
Cn1c(CNC(=O)c2ccco2)nnc1SCC(=O)N1CCN(c2ccccc2F)CC1	none
Cc1nn(CC2CC2)c(=O)n1-c1ccc(Oc2ccccc2)cc1	none
CCOC(=O)c1ccc(NC(=S)N2CCSC2c2ccc(Br)cc2)cc1 (stereo not drawn)	M1 antag 33, M1 ag 34
